Experiment [1] in a line: reducers of endogenous Her2 protein level, primary screen, SKBR3 breast tumor cells, AlphaScreen, ATP viability (AID 461).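 For Her2 level: lower value means less Her2 protein in the cells.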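 For viability: percent of carrier control wells set as 100% viability.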 As to conditions: 18-24 h, measured here: SKBR3 viability, ATP luminescence, at 10 µM. On the technique in general: In Alpha technology, singlet oxygen from a donor bead excites a nearby acceptor bead.
In experiment [2] the target is Receptor tyrosine-protein kinase erbB-2 (Homo sapiens) (UniProt P04626). The description is as above. As to conditions: 18-24 h, at 10 µM, stronger effect = lower value.
Experiment [3] is described as follows: SK-BR-3 cell growth inhibitors, pilot screen, 24 h, human (AID 572;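 active = viability at or below 10% of carrier control in both of two separate runs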;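 note: compound exposure lasted between 18 and 24 h rather than exactly 24 h; 100% = carrier-treated control wells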). As to conditions: SK-BR-3 viability, CellTiter-Glo luminescence, at 10 µM, stronger effect = lower value. On the technique in general: In ATP-based viability assays light output follows the ATP content of the culture.
Experiment [4] is described as follows: HUVEC growth inhibition – cell-based, human, primary screen (AID 575;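 active = viability at or below 30% in both replicate assays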;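 note: 100% = median of untreated cell wells with 0.1% DMSO on each plate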). As to conditions: HUVEC proliferation, CellTiter-Glo luminescence, 72 h; at 10 µM; stronger effect = lower value.
Experiment [5] can be described thus: growth inhibitors of H69AR lung tumor, primary screen, human, duplicate replicates (AID 580;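 active = viability at or under a set limit in both replicates, limit being median viability minus 3 SD, cut at about 48% in these data, passing the limit was not always enough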;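 note: 100% = mean luminescence of untreated wells and 0% = no signal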). The settings on record: H69AR lung tumor cells viability, ATP luminescence, 72 h; at 10 µM; stronger effect = lower value.
The nature of experiment [6]: reversal of MRP1-mediated doxorubicin resistance, pilot screen, H69AR cells, doxorubicin co-treatment (AID 601;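 active = viability loss from added drug above about 55%, and viability with drug at most 40%, in both replicates, limit read from the data, passing the limit was not always enough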). The settings on record: CellTiter-Glo, 72 h, at 10 µM; for differential viability (reversal): stronger effect = higher value.
Experiment [7] can be described thus: 384-well plate pilot, post-Golgi transport modulator project, inhibition of yeast transport mutant growth (AID 636; in the data active = inhibition above about 31%). The settings on record: absorbance 615 nm, about 18 h, stronger effect = higher value.
Experiment [8] in a line: growth suppression of yeast trafficking mutant, preliminary HTS, modulators of trafficking downstream of Golgi apparatus project, 1536-format plate, OD 615 nm (AID 637; in the data active = inhibition above about 30%). As to conditions: yeast transport mutant growth, absorbance 615 nm, 18 h; stronger effect = higher value.
Experiment [9] can be described thus: OD615 S. cerevisiae growth inhibition, permissive medium, pilot counter-assay, permissive growth control for S. cerevisiae lifespan shortening project (AID 705;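 active = growth inhibition above 25% in both replicates, a cutoff set 3 SD above the mean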). As to conditions: OD615, 24 h, at 10 µM, stronger effect = higher value.
The nature of experiment [10]: Restrictive medium S. cerevisiae growth inhibition, OD615, pilot screen of yeast lifespan reduction project, restrictive growth control (AID 706;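 active = growth inhibition above a set limit, 3 SD over mean compound inhibition, in both replicates, cut at about 43% in these data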;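 note: modified DeaD lifespan yeast strain shifted to restrictive glucose medium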). The settings on record: OD615, 48 h, at 10 µM, stronger effect = higher value.
Experiment [11] can be described thus: viability gain of MRP-1-high H69AR cells under doxorubicin, pilot screen, MRP-1 activator project, CellTiter-Glo, duplicate (AID 807;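 active = viability increase at or above a cutoff of the median across tested compounds plus 3 SD, cut at about 8.5% in these data, passing the limit was not always enough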;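 note: compound pretreatment 18-22 h then 72 h combined with doxorubicin; 0% = doxorubicin alone and 100% = vehicle without doxorubicin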). As to conditions: H69AR viability with doxorubicin, CellTiter-Glo luminescence; at 10 µM; stronger effect = higher value.
The nature of experiment [12]: growth suppression of beta-catenin knockout HCT116, pilot screen, human colon tumor cells (AID 823;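 active = cell viability at or below a set limit in both duplicate runs, the limit being the all-compound median minus 4 SD, cut at about 23% in these data, passing the limit was not always enough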;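 note: 0% = wells killed by 20 µM Hyamine and 100% = untreated DMSO cell wells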). As to conditions: CellTiter-Glo, 60 h, at 10 µM, stronger effect = lower value.
Experiment [13] is described as follows: growth suppression of PTEN-deleted HCT116, pilot screen, cell-based, HCT116 clonal line, CellTiter-Glo (AID 824;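 active = viability at or below 27.92% in each of two runs, the all-compound median minus 4 SD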;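 note: 0% = 20 µM Hyamine control and 100% = vehicle cell control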). The settings on record: 60 h, at 10 µM, stronger effect = lower value.
Experiment [14] is described as follows: inhibitors of the yeast RAM network, pilot screen, dse1pr::URA3 reporter, 5-FOA selection (AID 869;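 active = inhibition over a set limit, the all-compound mean plus 3 SD, in both replicate runs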;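 note: 0% = DMSO wells with no growth and 100% = 10 µM 1-NA-PP1 with full growth; RAM network block rescues cells from 5-FOA so hits raise OD615 growth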). As to conditions: S. cerevisiae dse1pr::URA3 5-FOA growth, OD615, 2 d; at 10 µM; stronger effect = higher value; strain carries analog-sensitive mutant Cbk1 kinase.
The nature of experiment [15]: RAM signaling pathway blockade in yeast – S. cerevisiae, Pdr1DBD-CYC8 efflux-inhibited sensitized strain, primary screen (AID 1298;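 active = RAM network inhibition above 8.4% in each of two replicates, 3 SD over the compound average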;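 note: 0% = DMSO untreated cells without growth and 100% = 10 µM 1-NA-PP1 full growth; higher means more yeast growth rescued from 5-FOA killing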). The settings on record: S. cerevisiae cbk1-as DSE1-URA3 strain, 5-FOA growth OD615, 2 d; at 50 µM; stronger effect = higher value.
Where [16] appears, read: H69AR cells + 2 uM doxorubicin, measured here: viability with 2 uM doxorubicin, stronger effect = lower value.
[17] abbreviates: H69AR cells, compound alone cytotoxicity.

The structures appear in SMILES notation. Inconclusive results are not listed. Active and inactive are the calls of the source.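 Rule for the calls, unless noted: active = Her2 level under about 52% in both replicate screens, with viability over 70% of control (limit read from the data); inconclusive = Her2 under the limit in one screen only, or viability under 70%; inactive = Her2 level above the set limit.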

Receptor tyrosine-protein kinase erbB-2 (Homo sapiens), sequence (P04626 whole entry, looked up): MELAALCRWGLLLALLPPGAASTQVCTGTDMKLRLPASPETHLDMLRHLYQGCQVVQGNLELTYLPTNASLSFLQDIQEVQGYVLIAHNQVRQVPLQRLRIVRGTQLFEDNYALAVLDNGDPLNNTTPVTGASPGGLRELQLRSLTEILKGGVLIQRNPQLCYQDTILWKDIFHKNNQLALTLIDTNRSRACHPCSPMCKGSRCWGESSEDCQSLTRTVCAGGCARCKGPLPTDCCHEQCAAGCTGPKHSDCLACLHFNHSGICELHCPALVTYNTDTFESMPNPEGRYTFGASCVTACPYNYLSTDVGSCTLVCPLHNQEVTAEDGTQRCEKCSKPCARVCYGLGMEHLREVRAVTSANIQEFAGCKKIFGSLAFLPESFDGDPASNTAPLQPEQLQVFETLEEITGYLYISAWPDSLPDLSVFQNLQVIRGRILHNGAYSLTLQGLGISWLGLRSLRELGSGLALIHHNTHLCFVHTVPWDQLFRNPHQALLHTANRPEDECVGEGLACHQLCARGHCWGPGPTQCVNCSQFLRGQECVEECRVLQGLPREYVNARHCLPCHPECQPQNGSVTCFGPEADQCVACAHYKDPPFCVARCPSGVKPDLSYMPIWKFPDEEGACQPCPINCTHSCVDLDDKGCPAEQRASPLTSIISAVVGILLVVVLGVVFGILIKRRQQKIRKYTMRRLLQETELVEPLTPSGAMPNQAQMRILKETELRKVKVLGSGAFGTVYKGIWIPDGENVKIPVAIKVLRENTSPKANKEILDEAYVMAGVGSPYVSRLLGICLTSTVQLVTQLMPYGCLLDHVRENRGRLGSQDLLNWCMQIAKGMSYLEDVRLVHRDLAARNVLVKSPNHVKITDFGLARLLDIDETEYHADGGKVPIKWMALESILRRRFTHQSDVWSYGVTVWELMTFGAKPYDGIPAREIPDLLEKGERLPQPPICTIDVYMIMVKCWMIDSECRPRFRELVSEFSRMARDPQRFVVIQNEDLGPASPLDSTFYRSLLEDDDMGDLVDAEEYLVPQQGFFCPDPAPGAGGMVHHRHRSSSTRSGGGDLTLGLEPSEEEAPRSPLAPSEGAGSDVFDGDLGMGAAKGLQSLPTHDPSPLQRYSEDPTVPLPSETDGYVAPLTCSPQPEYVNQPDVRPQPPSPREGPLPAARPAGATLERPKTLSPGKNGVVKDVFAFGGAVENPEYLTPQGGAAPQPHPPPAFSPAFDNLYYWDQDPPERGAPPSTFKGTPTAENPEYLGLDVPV

One may read the viability as a read-out of living cells in per cent, often relative to untreated cells. As usually defined, the inhibition is the change of the read-out against control, counted positive when it falls. As to `CCOC(=O)c1ccc(NCc2nc3ccccc3[nH]2)cc1`, the viability is 88.5% in experiment [1]; 88.5% (inactive) in experiment [3]; 86% (inactive) in [4]; 105% (inactive) in [5]; 89.7% in experiment [6] (setting [16]); 105% in [6] (setting [17]). The figures for the viability in experiment [12] and in experiment [13] were 86.8% (inactive) and 76.8% (inactive), respectively. Moreover, in experiment [2], the Her2 level was 97% (inactive). Also, the differential viability (reversal) in [6] (H69AR cells + 2 uM doxorubicin) was 15.1% (inactive). The figures for the inhibition in experiment [7], in experiment [8] and in experiment [14] were 0.93% (inactive), -2.62% (inactive) and 1.83% (inactive), respectively. The growth inhibition is -1.66% (inactive) in [9] and -8.54% (inactive) in [10]. Besides, the viability increase in experiment [11] was -5.9% (inactive). Besides, the RAM network inhibition in experiment [15] was 2.11% (inactive).

For `CCCCNC(=O)Cn1c(=O)n(C)c2ccccc21`, the viability is 105% in experiment [1]; 105% (inactive) in experiment [3]; 84.4% (inactive) in experiment [4]; 88.5% (inactive) in experiment [5]; 91.2% in [6] (setting [16]); 88.5% in experiment [6] (setting [17]). For the same compound, the viability is 106% (inactive) in [12] and 101% (inactive) in experiment [13]. Besides, in experiment [2], the Her2 level was 96.5% (inactive). Further, the differential viability (reversal) in experiment [6] (H69AR cells + 2 uM doxorubicin) was -2.7% (inactive). Besides, the figures for the inhibition in experiment [7], in experiment [8] and in experiment [14] were -5.07% (inactive), -2% (inactive) and 1.49% (inactive), respectively. Also, the growth inhibition is -9.7% (inactive) in experiment [9] and -4.06% (inactive) in [10]. Further, the viability increase in [11] was -0.03% (inactive). Also, the RAM network inhibition in [15] was -1.79% (inactive).

As to `O=C(O)C1CC(=O)N(CCOc2ccccc2)C1` (stereo not drawn), the viability in [1] was 105%; in experiment [3] it was 105% (inactive); in experiment [4] it was 111% (inactive); in [5], 93.9% (inactive); in experiment [6] (setting [16]), 97%; in [6] (setting [17]) it was 93.9%. The viability in [12] was 102% (inactive); in [13], 100% (inactive). For the same compound, the Her2 level in experiment [2] was 126% (inactive). Besides, in experiment [6] (H69AR cells + 2 uM doxorubicin), the differential viability (reversal) is -3.07% (inactive). Also, the figures for the inhibition in experiment [7], in experiment [8] and in [14] were -3.51% (inactive), -2.62% (inactive) and 0.69% (inactive), respectively. In addition, the growth inhibition in experiment [9] is 2.4% (inactive); in experiment [10], 3.82% (inactive). The viability increase in [11] is 0.57% (inactive). The RAM network inhibition in experiment [15] was 1.17% (inactive).

Consider `COc1ccc(NS(=O)(=O)c2ccc(NC(C)=O)cc2)cc1OC`, for which the viability in experiment [1] was 98.5%; in experiment [3] it was 98.5% (inactive); in [4], 83.5% (inactive); in [5], 94.5% (inactive); in experiment [6] (setting [16]), 89.5%; in [6] (setting [17]), 94.5%. For the same compound, the figures for the viability in [12] and in experiment [13] were 85.4% (inactive) and 85.2% (inactive), respectively. In addition, the Her2 level in experiment [2] was 99% (inactive). Moreover, the differential viability (reversal) in experiment [6] (H69AR cells + 2 uM doxorubicin) is 4.97% (inactive). Further, the inhibition was 2.69% (inactive) in experiment [7], 35.7% (active) in [8] and 1.85% (inactive) in [14]. For the same compound, the growth inhibition in [9] was 0.65% (inactive); in experiment [10], -9.44% (inactive). The viability increase in [11] is 0.44% (inactive). In addition, the RAM network inhibition in experiment [15] was -1.59% (inactive).

In the case of `CCn1cc(C(=O)NCCCOC)c(=O)c2cc(S(=O)(=O)N(C)C)ccc21`, the viability in experiment [1] is 92%; in [3] it was 92% (inactive); in experiment [4], 89.3% (inactive); in [5], 87.6% (inactive); in [6] (setting [16]) it was 111%; in [6] (setting [17]), 87.6%. For the same compound, the viability is 97.6% (inactive) in [12] and 94.2% (inactive) in [13]. Besides, the Her2 level in experiment [2] was 106% (inactive). In addition, in [6] (H69AR cells + 2 uM doxorubicin), the differential viability (reversal) was -23.8% (inactive). For the same compound, the inhibition in experiment [7] is -1.73% (inactive); in experiment [8], -5.33% (inactive); in experiment [14], 0.395% (inactive). Further, the growth inhibition is -8.04% (inactive) in experiment [9] and -9.63% (inactive) in [10]. In experiment [11], the viability increase is -2.52% (inactive). Further, the RAM network inhibition in experiment [15] is 0.52% (inactive).

Take `CC1CCC(NC(=O)Cn2ncc3ccccc32)CC1` (stereo not drawn): the viability in experiment [1] is 106%; in experiment [3] it was 106% (inactive); in [4], 107% (inactive); in [5], 95.5% (inactive); in [6] (setting [16]), 87.6%; in [6] (setting [17]) it was 95.5%. Further, the viability in experiment [12] is 97.9% (inactive); in experiment [13], 100% (inactive). For the same compound, the Her2 level in experiment [2] is 108% (inactive). Besides, the differential viability (reversal) in experiment [6] (H69AR cells + 2 uM doxorubicin) is 7.93% (inactive). Also, the results for the inhibition in [7], in experiment [8] and in [14] were -3.47% (inactive), -8% (inactive) and 1.21% (inactive), respectively. Moreover, the growth inhibition in experiment [9] was -9.46% (inactive); in experiment [10] it was 1.29% (inactive). Moreover, the viability increase in [11] was -0.27% (inactive). Also, the RAM network inhibition in [15] was 1.78% (inactive).

For the compound `CCOc1ccc(OCCCCN(C)C)cc1`, the viability in [1] is 89%; in experiment [3] it was 89% (inactive); in [4], 87.2% (inactive); in [5], 88.5% (inactive); in [6] (setting [16]), 86.7%; in [6] (setting [17]), 88.5%. Further, the values for the viability in experiment [12] and in experiment [13] were 96.8% (inactive) and 93.5% (inactive), respectively. For the same compound, in [2], the Her2 level was 92.5% (inactive). In addition, the differential viability (reversal) in experiment [6] (H69AR cells + 2 uM doxorubicin) was 1.8% (inactive). The values for the inhibition in experiment [7], in experiment [8] and in experiment [14] were -0.64% (inactive), 1.5% (inactive) and 3.26% (inactive), respectively. Besides, the results for the growth inhibition in experiment [9] and in [10] were -10% (inactive) and 3.69% (inactive), respectively. For the same compound, in experiment [11], the viability increase is -0.48% (inactive). Moreover, the RAM network inhibition in experiment [15] was 6.13% (inactive).

In the case of `Cc1ccc(CSc2nc3c(c(=O)[nH]2)CCC3)cc1`, the viability is 86.5% in experiment [1]; 86.5% (inactive) in experiment [3]; 79.7% (inactive) in experiment [4]; 93.1% (inactive) in [5]; 75.2% in [6] (setting [16]); 93.1% in experiment [6] (setting [17]). The viability in experiment [12] was 105% (inactive); in [13], 92.9% (inactive). Besides, in experiment [2], the Her2 level was 91.5% (inactive). Besides, the differential viability (reversal) in [6] (H69AR cells + 2 uM doxorubicin) is 17.8% (inactive). Also, the inhibition in experiment [7] is -0.13% (inactive); in [8], 2.67% (inactive); in experiment [14], 3% (inactive). The growth inhibition is -9.96% (inactive) in [9] and -26.7% (inactive) in experiment [10]. Also, the viability increase in [11] is -0.74% (inactive). Also, in experiment [15], the RAM network inhibition is 3.47% (inactive).

As to `CCOc1ccc(NC(=O)C(C)Sc2nnc(C)n2C)cc1` (stereo not drawn), the viability in experiment [1] is 92%; in experiment [3] it was 92% (inactive); in experiment [4], 97.6% (inactive); in experiment [5] it was 98.8% (inactive); in [6] (setting [16]), 96.1%; in experiment [6] (setting [17]), 98.8%. The viability in experiment [12] was 95.7% (inactive); in experiment [13], 93.9% (inactive). In addition, the Her2 level in [2] is 126% (inactive). The differential viability (reversal) in experiment [6] (H69AR cells + 2 uM doxorubicin) is 2.75% (inactive). In addition, the values for the inhibition in [7], in [8] and in experiment [14] were -1.33% (inactive), -1.17% (inactive) and 0.705% (inactive), respectively. For the same compound, the growth inhibition in [9] is -3.46% (inactive); in [10] it was 3.31% (inactive). In addition, in experiment [11], the viability increase was -0.82% (inactive). The RAM network inhibition in experiment [15] is -0.63% (inactive).

Values taken from PubChem BioAssay.
